From PubChem BioAssay (EPA / NIEHS) come the findings set out here.

SMILES strings stand for the structures. Activity calls are given as the source filed them. The calls were made as follows: active = hit-call score of the fitted dose curve at least 0.9, where 1 is the maximum; inactive = score below 0.9.

Read-out in the experiment: Monokine induced gamma interferon (MIG), CXCL9 (gene 4283)
The experiment in a line: BSK_3C_MIG: BioMAP Diversity Plus: 3C Assay for Monokine induced gamma interferon (MIG) Biomarker Activity (AID 2283021).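 As to AC50: MIG protein level measured by immunoassay in the treated endothelial cultures.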 The following applies: primary human endothelial cells (HUVEC); actives raise or lower the signal. Here is the method:
BSK_3C is a cell-based, multiplexed-readout assay that uses umbilical vein endothelium, a human vascular primary cell, with measurements taken at 24 hours after chemical dosing in a 96-well plate.BSK_3C_MIG is an assay component measured in the BSK_3C assay. It measures MIG antibody related to regulation of gene expression using ELISA technology.Data from the assay component BSK_3C_MIG was analyzed into 1 assay endpoint. This assay endpoint, BSK_3C_MIG, was analyzed with bidirectional fitting relative to DMSO as the negative control and baseline of activity. Using a type of binding reporter, gain or loss-of-signal activity can be used to understand changes in the signaling as they relate to the gene CXCL9. Furthermore, this assay endpoint can be referred to as a primary readout, because this assay has produced multiple assay endpoints where this one serves a signaling function. To generalize the intended target to other relatable targets, this assay endpoint is annotated to the cytokine intended target family, where the subfamily is chemotactic factor.
The levels of cell surface (or secreted, indicated by the prefix "s") biomarker endpoints were measured by ELISA. Overt cytotoxicity to cells in confluent adherent cultures (all systems other than the BT system) was assessed by measuring total protein levels using sulforhodamine B (SRB) staining in parallel cultures at the time of biomarker measurements, indicated as SRB endpoints. For proliferation assays for adherent cell types, individual cell types are cultured at sub-confluence and relative cell numbers quantified by SRB staining at time points optimized for each system (48 h: 3C and CASM3C systems; 72 h: BT and HDF3CGF systems; 96 h: SAg system). SRB was performed by staining cells with 0.1% SRB after fixation with 10% TCA and reading wells at 560 nm.Viability and proliferation of PBMC (T cells) was quantified by Alamar Blue reduction for the SAg and BT systems. For PBMC viability (referred to as PBMC Cytotoxicity within the assay endpoint names), cells were plated (75,000/well in a 96-well plate) and then chemical samples added for 1 h before addition of activators, SEB and TSST-1 (20 ng/mL final concentration each). Cells were incubated for 90 h. Then, Alamar Blue (20 uL/well) (Invitrogen, Cat DAL1100) was added for 6 h, and the plates were read with a fluorescence microplate reader at 546/580 nm (excitation/emission). For PBMC proliferation, cells were plated and activated as above but incubated for only 16 h prior to addition of Alamar Blue. Plates were read after 6 h.
For `CCCC(=O)OCCC(C)C`, the result was inactive. With `NCc1cccc(C2CCN(C(=O)c3ccc(C#Cc4ccccc4F)o3)CC2)c1`, the AC50 (as a rule, the midpoint of the concentration-response curve, whichever way the signal moves) is 36.2 µM (active). Turning to `CCCCCCCCOc1ccc(C(=O)c2ccccc2)c(O)c1`, the outcome was inactive. For the compound `CCN(CC)C(=O)c1cc(S(=O)(=O)Cc2ccccc2)c(N2CCC(c3ccccc3)CC2)cc1N(CC)CCN(C)C`, the concentration at half-maximal activity (AC50) was 29.9 µM (active). On to `O=C(O)Cc1cc(I)c(Oc2ccc(O)c(I)c2)c(I)c1`, for which the outcome was inactive.

`CC(C)(c1cc(Br)c(O)c(Br)c1)c1cc(Br)c(O)c(Br)c1`: the AC50 is 37.1 µM (active).

As to `O=c1[nH]sc2ccccc12`, the AC50 is 28.9 µM (active). Turning to `CCCOC(=O)c1cc(O)c(O)c(O)c1`, the outcome was inactive. On the same count and under the same terms, to `Clc1cc(Cl)c2c(c1)N=C1CCCCCN1C2` belongs “inactive”. For the compound `O=C(OCCCCCCOC(=O)c1ccccc1)c1ccccc1`, the result was inactive. For the compound `Cc1cccc2ccccc12`, the outcome was inactive. Regarding `O=c1c(-c2ccc(O)cc2)coc2cc(O)cc(O)c12`, the outcome was inactive. Consider `CC1(C)NC(=O)N(c2ccc([N+](=O)[O-])c(C(F)(F)F)c2)C1=O`, for which the result was inactive. Consider `Cc1occc1C(=O)Nc1ccc(C(=O)N2CCC(F)(F)/C(=C\C(=O)N3CCC(N4CCCCC4)CC3)c3ccccc32)cc1`, for which the result was inactive.

In the case of `CC(=O)N1CCN(c2ccc(OC[C@H]3CO[C@](Cn4ccnc4)(c4ccc(Cl)cc4Cl)O3)cc2)CC1`, the half-maximal activity concentration (AC50) is 34.5 µM (active).

Regarding `Oc1ccccc1`, the outcome was inactive. For `CCCCOC(=O)CC(CC(=O)OCCCC)(OC(C)=O)C(=O)OCCCC`, the outcome was inactive. With `CN(C)C(=O)C1(N2CCCCC2)CCN(CC[C@@]2(c3ccc(Cl)c(Cl)c3)CN(C(=O)c3ccccc3)CCO2)CC1`, the AC50 is 34.7 µM (active). As for `Cc1cn([C@H]2C[C@H](N=[N+]=[N-])[C@@H](CO)O2)c(=O)[nH]c1=O`, the result was inactive. Consider `CCCCCCCCCCCO`, for which the outcome was inactive. As for `O=C=NCCCCCCN=C=O`, the result was inactive. Consider `CN(C[C@@H](CC[N+]12CCC(C3CCCCC3)(CC1)CC2)c1ccc(Cl)c(Cl)c1)C(=O)c1cc(C(F)(F)F)cc(C(F)(F)F)c1`, for which the AC50 was 33.6 µM (active).

Take `CCCCOC(=O)c1ccc(O)cc1`: the outcome was inactive.

As to `CC[C@H](NC(=O)c1cc(F)ccc1NS(=O)(=O)c1cccc2cccnc12)c1ccccc1`, the outcome was inactive. Turning to `c1ccc2ccccc2c1`, the outcome was inactive.

Take `Cc1c2ccccc2c(C)c2c1ccc1ccccc12`: the result was inactive. Take `c1ccc2n[nH]nc2c1`: the result was inactive. `CCN(Cc1cccc(S(=O)(=O)O)c1)c1ccc(C(=C2C=CC(=[N+](CC)Cc3cccc(S(=O)(=O)O)c3)C=C2)c2ccccc2S(=O)(=O)[O-])cc1`: the result was inactive. For `O=CCCCC=O`, the result was inactive. As to `CCO[Si](CCCNC(N)=O)(OCC)OCC`, the outcome was inactive.

On to `CCCCCCCC[Si](OCC)(OCC)OCC`, for which the result was inactive. In the case of `CCN(Cc1cccnc1)C(=O)c1cccc(Cl)c1[C@]1(C)C(=O)N(Cc2ccc(OC)cc2OC)c2ccc(Cl)cc21`, the result was inactive. The same measure, in the same setting: to `CO[C@H]1/C=C/O[C@@]2(C)Oc3c(C)c(O)c4c(O)c(c(/C=N/N5CCN(C)CC5)c(O)c4c3C2=O)NC(=O)/C(C)=C\C=C\[C@H](C)[C@H](O)[C@@H](C)[C@@H](O)[C@@H](C)[C@H](OC(C)=O)[C@@H]1C` belongs “inactive”. The same measure, in the same setting: the entry for `COc1ccc2cc(S(=O)(=O)N[C@H](CC(=O)N[C@H](Cc3ccc(CN4[C@H](C)CCC[C@@H]4C)cc3)C(=O)N(C)C(C)C)c3ccc4c(c3)OCO4)ccc2c1` is “inactive”; for `C[C@]12CC[C@@H]3c4ccc(O)cc4CC[C@H]3[C@@H]1CC[C@H]2O` it is “inactive”. `CN(C)c1ccc(C(=C2C=CC(=[N+](C)C)C=C2)c2ccc(N(C)C)cc2)cc1`: the AC50 is 9.93 µM (active). In the case of `CCCCCCCCCCCCO`, the result was inactive. Regarding `CC[C@@H]1C[C@H](N(Cc2cc(C(F)(F)F)cc(C(F)(F)F)c2)C(C)=O)c2cc(C(F)(F)F)ccc2N1C(=O)OC(C)C`, the result was inactive. In the case of `CN1C(=O)N(c2ccccc2Br)Cc2cnc(Nc3ccc4c(c3)OCC(CO)O4)nc21` (stereo not given), the AC50 was 25.3 µM (active). As to `O=C(O)Cn1c(=O)n(Cc2ccc(Br)cc2F)c(=O)c2ccc(Cl)cc21`, the result was inactive.
